Measured values reported in PubChem BioAssay.
Activity calls are given as the source filed them. Unless noted, the rule behind the calls is not given here.

Columns and labels:
[1] = test system: Wnt5a (protein binding on small-molecule microarray); assay: small molecules binding Wnt5a protein – biophysical, small-molecule microarray, 635/667 nm fluorescence, primary screen (AID 1142); conditions: 635 nm fluorescence, higher = more signal;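 note: fluorescence read at 667 nm with signal to noise per printed feature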
[2] = ATP-based viability of Huh7 replicon cells – cell-based, CellTiter-Glo luminescence, basal, 48 h, cytotoxicity control for HCV replication inhibitor project, primary screen (AID 1143); conditions: higher = more signal, called active from +8 up or from −8 down;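 note: Huh7 hepatoma cells carrying a hepatitis C replication reporter with no stimulus; test concentration not given here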
[3] = Pseudomonas biofilm growth suppression – PAO1 strain, BacTiter-Glo luminescence, LB-PBS, primary screen (AID 1144); conditions: P. aeruginosa PAO1 biofilm, 12 h, higher = more signal
[4] = basal CRE-LacZ reporter activity in PC12 – cell-based, unstimulated, primary screen (AID 1145); conditions: no forskolin, luminescence, 4.5 h, higher = more signal, called active from +8 up or from −8 down
[5] = forskolin-driven CRE-LacZ activity in PC12 – cell-based, CRE-LacZ reporter, forskolin-stimulated, primary screen (AID 1146); conditions: luminescence, 4.5 h, higher = more signal, called active from +8 up or from −8 down;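 note: PC12 cells with 6xCRE LacZ reporter stimulated by forskolin 10 µM; beta-galactosidase reporter signal reflecting CREB driven transcription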
[6] = target: Streptavidin (Streptomyces avidinii) (UniProt P22629); assay: compounds binding control protein streptavidin – biophysical, small-molecule microarray, 635/667 nm fluorescence, artefact control for SMM compound annotation, primary screen (AID 1147); conditions: higher = more signal;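 note: signal reflects streptavidin binding to arrayed compounds as a control protein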
[7] = probe aInhba binding on compound microarray – biochemical, small-molecule microarray, 635/667 nm fluorescence, primary screen (AID 1148); conditions: higher = more signal;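 note: score merges 667nm spot fluorescence with signal-to-noise for antibody binding to printed compounds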
[8] = target: Torsin-1A (Homo sapiens) (UniProt O14656); assay: TOR1A wild-type binding on microarray – cell lysate, small-molecule microarray, lysate, 635/667 nm, primary screen (AID 1149); conditions: COS7 hTOR1A-WT lysate, 635 nm fluorescence, higher = more signal
[9] = target: Torsin-1A (Homo sapiens) (UniProt O14656); assay: torsin A mutant lysate binding on microarrays – cell lysate, small-molecule microarray, COS7 lysate, 635/667 nm fluorescence, primary screen (AID 1150); conditions: COS7 hTOR1A mutant lysate, 635 nm fluorescence, higher = more signal;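 note: score pools 667 nm emission and signal to noise measuring lysate protein binding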
[10] = test system: Sonic hedgehog protein (Shh); assay: Sonic hedgehog microarray binding compounds – biochemical, small-molecule microarray, 635/667 nm fluorescence, primary screen (AID 1151); conditions: 635 nm fluorescence, higher = more signal;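 note: Shh protein binding to compounds spotted on small-molecule microarray slides; score combines spot fluorescence intensity with signal-to-noise across triplicate slides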
[11] = optical density shifts of acrAB sulA E. coli – strain DRC41, OD650, 48 h, E. coli filamentation inducer project, primary screen (AID 1152); conditions: higher = more signal, called active from +8 up or from −8 down;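 note: E. coli MC1000 strain DRC41 lacking acrAB efflux pump and sulA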
[12] = probe aLefty1 binding on compound microarray – biochemical, small-molecule microarray, 635/667 nm fluorescence, primary screen (AID 1153); conditions: higher = more signal;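 note: score merges spot fluorescence with signal-to-noise ratio from the scanned slide images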
[13] = plasmodial surface anion channel blockers, osmotic lysis – cell-based, P. falciparum Indochina, OD700, 1 h, primary screen (AID 1154); conditions: P. falciparum Indochina infected RBC osmotic lysis, higher = more signal, called active from +8 up or from −8 down
[14] = plasmodial surface anion channel blockers, osmotic lysis – cell-based, P. falciparum Indochina, OD700, 2 h, primary screen (AID 1155);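 note: lysis reports solute entry through the parasite surface anion channel PSAC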; conditions: P. falciparum Indochina infected erythrocytes, higher = more signal, called active from +8 up or from −8 down
[15] = changes in parasitized red cell lysis, either direction – P. falciparum Indochina, OD700, 3 h, PSAC antagonist project, primary screen (AID 1156); conditions: P. falciparum-infected erythrocytes, osmotic lysis, higher = more signal, called active from +8 up or from −8 down
[16] = plasmodial surface anion channel blockers, osmotic lysis – cell-based, P. falciparum Indochina, OD700, 18 h, primary screen (AID 1157); conditions: P. falciparum Indochina infected erythrocytes, osmotic lysis OD700, 18 h; higher = more signal, called active from +8 up or from −8 down
[17] = S6 kinase pathway phospho-S6 level changes – cell-based, A549, cytoblot, luminescence, serum-stimulated, primary screen (AID 1158); conditions: 5 h, higher = more signal;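 note: serum-stimulated A549 lung adenocarcinoma cells; signal is phosphorylated S6 detected by cytoblot immunostaining with HRP secondary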
[18] = target: NADPH oxidase 2 (Homo sapiens) (UniProt P04839); assay: compounds shifting NOX2 Amplex Red fluorescence – cell-based, HEK293-NOX2, PMA-stimulated, NOX inhibitor project, primary screen (AID 1159); conditions: 45 min, higher = more signal, called active from +8 up or from −8 down; note: test concentration not given here
[19] = target: NADPH oxidase 4 (Homo sapiens) (UniProt Q9NPH5); assay: compounds shifting NOX4 Amplex Red fluorescence – cell-based, HEK293-NOX4, tetracycline-induced, NOX inhibitor project, primary screen (AID 1160); conditions: HEK293-NOX4, Amplex Red H2O2 fluorescence, 45 min; higher = more signal, called active from +8 up or from −8 down
[20] = target: NADPH oxidase 5 (Homo sapiens) (UniProt Q96PH1); assay: compounds shifting NOX5 Amplex Red fluorescence – cell-based, HEK293-NOX5, NOX inhibitor project, primary screen (AID 1161); conditions: HEK293-NOX5, ionomycin, 45 min, higher = more signal
NADPH oxidase 5 (Homo sapiens), sequence (Q96PH1 whole entry, looked up): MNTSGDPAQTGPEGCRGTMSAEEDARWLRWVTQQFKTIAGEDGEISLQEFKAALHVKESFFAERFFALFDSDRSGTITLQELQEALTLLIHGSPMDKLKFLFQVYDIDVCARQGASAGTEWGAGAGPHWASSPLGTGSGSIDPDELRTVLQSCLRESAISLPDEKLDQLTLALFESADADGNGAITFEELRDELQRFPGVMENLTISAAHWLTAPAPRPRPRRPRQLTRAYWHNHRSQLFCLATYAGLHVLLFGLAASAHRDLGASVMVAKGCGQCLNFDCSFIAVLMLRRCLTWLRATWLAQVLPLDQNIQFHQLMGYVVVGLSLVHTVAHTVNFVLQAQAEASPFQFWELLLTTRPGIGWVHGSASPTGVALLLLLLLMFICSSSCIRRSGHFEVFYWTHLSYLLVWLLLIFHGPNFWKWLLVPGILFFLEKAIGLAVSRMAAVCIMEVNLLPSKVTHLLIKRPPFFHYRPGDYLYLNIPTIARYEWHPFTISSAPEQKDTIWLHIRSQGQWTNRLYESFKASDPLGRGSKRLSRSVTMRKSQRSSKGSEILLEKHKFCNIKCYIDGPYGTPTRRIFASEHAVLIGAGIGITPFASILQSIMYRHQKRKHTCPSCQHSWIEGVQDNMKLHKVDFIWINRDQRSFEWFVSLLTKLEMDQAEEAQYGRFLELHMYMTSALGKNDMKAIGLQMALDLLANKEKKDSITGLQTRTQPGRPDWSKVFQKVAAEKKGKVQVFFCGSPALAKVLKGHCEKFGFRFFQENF

Streptavidin (Streptomyces avidinii), sequence (P22629 whole entry, looked up): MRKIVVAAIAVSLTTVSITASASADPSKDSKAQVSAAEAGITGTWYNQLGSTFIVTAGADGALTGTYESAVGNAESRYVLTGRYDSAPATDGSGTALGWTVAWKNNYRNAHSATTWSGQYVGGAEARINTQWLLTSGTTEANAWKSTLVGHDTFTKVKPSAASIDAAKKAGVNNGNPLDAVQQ
NADPH oxidase 2 (Homo sapiens), sequence (P04839 whole entry, looked up): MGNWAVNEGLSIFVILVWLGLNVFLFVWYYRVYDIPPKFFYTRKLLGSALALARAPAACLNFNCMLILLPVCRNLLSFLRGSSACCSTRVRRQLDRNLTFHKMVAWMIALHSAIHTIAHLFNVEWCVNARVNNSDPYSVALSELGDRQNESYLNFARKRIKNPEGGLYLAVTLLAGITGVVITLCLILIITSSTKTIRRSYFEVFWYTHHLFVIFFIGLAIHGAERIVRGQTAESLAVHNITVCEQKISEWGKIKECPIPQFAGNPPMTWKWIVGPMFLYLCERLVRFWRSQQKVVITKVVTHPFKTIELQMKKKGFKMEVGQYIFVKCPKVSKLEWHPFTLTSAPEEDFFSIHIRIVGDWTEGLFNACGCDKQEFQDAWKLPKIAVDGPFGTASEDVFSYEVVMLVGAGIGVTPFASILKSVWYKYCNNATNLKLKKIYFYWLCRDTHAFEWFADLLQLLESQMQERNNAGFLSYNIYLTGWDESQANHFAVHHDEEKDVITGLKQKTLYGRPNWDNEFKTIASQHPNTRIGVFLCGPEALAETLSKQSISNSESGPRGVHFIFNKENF
Torsin-1A (Homo sapiens), sequence (O14656 whole entry, looked up): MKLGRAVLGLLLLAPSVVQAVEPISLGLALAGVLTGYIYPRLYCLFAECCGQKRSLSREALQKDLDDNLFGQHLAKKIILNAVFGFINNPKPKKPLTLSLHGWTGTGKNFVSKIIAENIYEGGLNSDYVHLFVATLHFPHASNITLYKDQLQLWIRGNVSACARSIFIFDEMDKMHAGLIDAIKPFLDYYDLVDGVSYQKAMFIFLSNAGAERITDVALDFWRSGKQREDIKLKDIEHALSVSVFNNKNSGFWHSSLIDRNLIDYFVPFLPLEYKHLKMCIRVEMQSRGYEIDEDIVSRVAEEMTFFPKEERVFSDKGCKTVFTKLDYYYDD
NADPH oxidase 4 (Homo sapiens), sequence (Q9NPH5 whole entry, looked up): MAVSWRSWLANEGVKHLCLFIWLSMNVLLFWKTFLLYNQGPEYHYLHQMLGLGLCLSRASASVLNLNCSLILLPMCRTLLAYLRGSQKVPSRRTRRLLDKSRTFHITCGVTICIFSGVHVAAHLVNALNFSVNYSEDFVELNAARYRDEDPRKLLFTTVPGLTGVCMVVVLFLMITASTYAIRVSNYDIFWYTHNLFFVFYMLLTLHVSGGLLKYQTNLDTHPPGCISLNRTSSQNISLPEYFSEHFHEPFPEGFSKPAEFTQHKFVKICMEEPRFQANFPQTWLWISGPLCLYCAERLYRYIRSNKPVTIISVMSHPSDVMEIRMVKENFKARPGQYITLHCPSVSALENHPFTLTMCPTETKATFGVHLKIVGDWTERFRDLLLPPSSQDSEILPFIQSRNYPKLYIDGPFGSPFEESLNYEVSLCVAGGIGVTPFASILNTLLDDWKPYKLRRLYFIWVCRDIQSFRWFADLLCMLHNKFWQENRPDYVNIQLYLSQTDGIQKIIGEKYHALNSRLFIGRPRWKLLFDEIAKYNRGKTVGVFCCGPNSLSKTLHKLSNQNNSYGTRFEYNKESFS

Row | Compound | composite z-score [1] | z-score [2] | z-score [3] | z-score [4] | z-score [5] | composite z-score [6] | composite z-score [7] | composite z-score [8] | composite z-score [9] | composite z-score [10] | z-score [11] | composite z-score [12] | z-score [13] | z-score [14] | z-score [15] | z-score [16] | z-score [17] | z-score [18] | z-score [19] | z-score [20]
1 | CON=C(C)CCC(=O)OC[C@H]1O[C@H](c2ccccc2)C=C[C@@H]1Oc1ccc(OC)cc1 | 0.564 | -0.539 (inactive) | -0.38 (inactive) | 1.88 (inactive) | -0.0322 (inactive) | 0.0584 | -0.0963 | 0.0952 | -0.013 | 0.556 | -2.31 (inactive) | -0.196 | 5.54 (inactive) | 1.17 (inactive) | 12.7 (active) | 0.49 (inactive) | -0.312 | -2.7 (inactive) | -0.458 (inactive) | -4.44
2 | CCOC(=O)[C@H](CC(C)C)NC(=O)CCC1CC(OC(=O)NCCc2ccc(F)cc2)CC2(CCCC(COC(=O)NCC(c3ccccc3)c3ccccc3)O2)O1 (stereo not given in full) | 0.228 | -0.361 (inactive) | -0.427 (inactive) | -0.438 (inactive) | -0.292 (inactive) | 1.22 | 0.0111 | -0.106 | 0.241 | 0.721 | -1.18 (inactive) | -0.147 | 4 (inactive) | -0.523 (inactive) | 0.784 (inactive) | -0.316 (inactive) | 0.0441 | 1.47 (inactive) | 1.88 (inactive) | 1.52
3 | COC(=O)NCC=Cc1nc(CCCO)co1 | 0.134 | -0.068 (inactive) | 0.633 (inactive) | 0.286 (inactive) | -0.0562 (inactive) | 0.362 | -0.353 | 0.519 | 0.802 | 0.883 | -0.0186 (inactive) | -0.164 | 0.0325 (inactive) | 0.496 (inactive) | -0.304 (inactive) | -0.145 (inactive) | -0.726 | -0.745 (inactive) | 0.996 (inactive) | 0.449
4 | CCc1cc2c(nc1CC)CCN(CCC(C)=NOC[C@H]1O[C@H](c3ccccc3)C=C[C@@H]1Oc1ccc(OC)cc1)C2 | -0.363 | -4.11 (inactive) | -1.57 (inactive) | 5.73 (inactive) | 0.28 (inactive) | 2.21 | -0.0093 | 0.15 | 0.274 | 0.839 | -0.563 (inactive) | -0.0003 | 6.37 (inactive) | -0.735 (inactive) | 2.37 (inactive) | -1.62 (inactive) | 1.18 | -1.83 (inactive) | -0.845 (inactive) | -2.68
5 | C=C(C)C(=O)OCC1CN2[C@@H](CC[C@@H](C)[C@@H]2c2ccc(Br)cc2)C(=O)O1 (stereo not given in full) | 0.192 | -0.295 (inactive) | 1.34 (inactive) | 1.91 (inactive) | -0.0828 (inactive) | 0.33 | -0.0627 | -0.2 | 1.13 | 0.486 | -0.949 (inactive) | 0.183 | 3.23 (inactive) | 0.672 (inactive) | 0.189 (inactive) | 0.491 (inactive) | -0.48 | -0.0685 (inactive) | -0.149 (inactive) | -0.475
6 | COC(=O)[C@@H]1CC[C@H](C)[C@@H](c2ccc(C)cc2)N1C(=O)c1ccc(C=NO[C@@H](C)c2cn([C@H](CO)Cc3ccccc3)nn2)cc1 | 0.408 | -2.15 (inactive) | 0.476 (inactive) | 5.32 (inactive) | -0.216 (inactive) | 0.279 | -0.024 | 0.243 | 0.634 | 0.738 | 0.442 (inactive) | -0.0615 | 4.57 (inactive) | 1.12 (inactive) | 0.809 (inactive) | 0.907 (inactive) | 0.406 | -3.24 (inactive) | -1.13 (inactive) | -3.8
7 | CCOC(=O)[C@H](CC(C)C)NC(=O)CCC1CC(OC(=O)NCCc2ccc(F)cc2)CC2(CCCC(COC(=O)NCC3CCCCC3)O2)O1 (stereo not given in full) | 0.0548 | 0.791 (inactive) | 0.239 (inactive) | 0.381 (inactive) | 0.868 (inactive) | 1.42 | -0.148 | -0.0001 | 0.915 | 0.648 | -1.12 (inactive) | -0.169 | 2.04 (inactive) | 0.132 (inactive) | 0.107 (inactive) | -0.341 (inactive) | 0.673 | -0.202 (inactive) | 0.728 (inactive) | 0.123
8 | C#CCCCON=C1C[C@@H](O)[C@@H](O)[C@@H]2[C@@H]3C(=O)N(C(C)(C)C)C(=O)[C@@H]3CC[C@H]12 | -0.19 | 0.0285 (inactive) | 0.189 (inactive) | 0.608 (inactive) | 0.0692 (inactive) | 0.941 | 0.0228 | -0.309 | -0.123 | -0.914 | 0.233 (inactive) | 0.571 | 3.84 (inactive) | 0.371 (inactive) | -0.342 (inactive) | 0.204 (inactive) | -0.162 | -0.722 (inactive) | 0.132 (inactive) | 0.307
9 | CCOC(=O)NN=C1C[C@@H](O)[C@@H](O)[C@@H]2[C@@H]3C(=O)N(C(C)(C)C)C(=O)[C@@H]3CC[C@H]12 | 0.138 | -0.0395 (inactive) | 0.655 (inactive) | -0.295 (inactive) | 0.269 (inactive) | 0.344 | 0.0427 | 0.446 | 0.307 | 0.187 | 1.04 (inactive) | 0.0701 | 0.521 (inactive) | 0.16 (inactive) | 0.786 (inactive) | 0.18 (inactive) | 0.698 | -1.89 (inactive) | 0.644 (inactive) | 0.0282
